Targets with a hit are over-represented here; the source holds about 7,900 in all. About 0.6% of all pairs of compound and target were hits. Values without a mark were called inactive.
Tests used:
Assay in all cases: log2 fold change, soluble protein after heating vs DMSO (PISA); higher = thermal stabilisation; K562 cells, 10 uM, 30 min; active = over 0.2 and 3.5 SD of the protein, either way, in both replicates (recomputed)
[1] = compound: C#Cc1cccc(Nc2ncnc3cc(OCCOC)c(OCCOC)cc23)c1 [erlotinib]
How it was run: (§1)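 Soluble protein was quantified by TMTpro 16plex LC-MS/MS after channel sums were equalised. It was obtained as the supernatant after 21,000xg for 90 min from pooled aliquots of K562 cells (2×10^6 cells/mL, 10 μM compound, 30 min) heated for 3 min across 48°C-58°C and extracted in PBS with 0.5% NP-40 at 4°C. Thermal stability values are relative to control samples and come from duplicates. They are given as log2 fold changes.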

[2] = compound: C/C(=N\NC(=O)C1=CC(=CC=C1)S(=O)(=O)N2CCOCC2)/C3=C(C=CC(=C3)Cl)O
How it was run: as §1

[3] = compound: C1=CC(=C(C=C1Cl)C2=NC3=NC=CN=C3C(=N2)NC4=CC=NC=C4)F
How it was run: as §1

[4] = compound: C1=CC(=CC=C1C2=NC3=C(N2)C=C(C=C3)C(=O)N)OC4=CC=C(C=C4)Cl
How it was run: as §1

[5] = compound: C1=CC2=C(C=CC(=C2)/C=C\3/C(=O)NC(=NCC4=CC=CS4)S3)N=C1
How it was run: as §1

[6] = compound: C1=CC2=NC=CN=C2C=C1/C=C/3\C(=O)NC(=O)S3
How it was run: as §1

[7] = compound: C1=CC=C(C=C1)C2=NC(=C(N2)C3=CC=NC=C3)C4=CC(=C(C=C4)Cl)O
How it was run: as §1

[8] = compound: C1=CC=C2C(=C1)C3=NNC4=CC=CC(=C43)C2=O
How it was run: as §1

[9] = compound: C1CCN(C1)C(=O)NC2=CC=CC(=C2)NC3=NC=C(C(=N3)NCCC4=CN=CN4)Br
How it was run: as §1

[10] = compound: C1CN(CCC1(CC2=CC=C(C=C2)Cl)N)C3=NC=NC4=C3C=CN4
How it was run: as §1

[11] = compound: C1COCCN1CCN2C3=CC=CC=C3N=C2NC(=O)C4=CC(=CC=C4)[N+](=O)[O-] [IRAK-1-4 Inhibitor I]
How it was run: as §1

[12] = compound: C=CC(=O)N1CCC[C@@H](n2nc(-c3ccc(Oc4ccccc4)cc3)c3c(N)ncnc32)C1 [ibrutinib]
How it was run: as §1

[13] = compound: CC(=O)c1cnc2ccc(-c3cc(Cl)c(O)c(Cl)c3)nc2c1N[C@H]1CC[C@H](CN(C)C)CC1
How it was run: as §1

[14] = compound: CC(C)(C)Cn1c(N)nc2ccc(-c3[nH]c(C(C)(C)C)nc3-c3ccc(F)cc3)nc21 [ralimetinib]
How it was run: as §1

[15] = compound: CC(C)(O)CC(=O)NCCn1ccc2ncnc(Nc3ccc(Oc4cccc(C(F)(F)F)c4)c(Cl)c3)c21
How it was run: as §1

[16] = compound: CC(C)C1=C2N=C(C=C(N2N=C1)NCC3=CC=CC=C3)NCCCCCCN
How it was run: as §1

[17] = compound: CC(C)C[C@@H](C=O)NC(=O)[C@H](CC(C)C)NC(=O)[C@H](CC(C)C)NC(=O)OCc1ccccc1
How it was run: as §1

[18] = compound: CC(C)N(C[C@H]1O[C@@H](n2cnc3c(N)ncnc32)[C@H](O)[C@@H]1O)[C@H]1C[C@@H](CCc2nc3cc(C(C)(C)C)ccc3[nH]2)C1 [pinometostat]
How it was run: as §1

[19] = compound: CC1=C(C(CC(=O)N1)C2=CC=C(C=C2)C(F)(F)F)C(=O)NC3=C(C=C4C(=C3)C=NN4)F
How it was run: as §1

[20] = compound: CC1=C(C2=C(C=C1)C(=O)C3=CC=CC=C3N2CCCN)C
How it was run: as §1

UniProt O94822, sequence (O94822 whole entry, looked up): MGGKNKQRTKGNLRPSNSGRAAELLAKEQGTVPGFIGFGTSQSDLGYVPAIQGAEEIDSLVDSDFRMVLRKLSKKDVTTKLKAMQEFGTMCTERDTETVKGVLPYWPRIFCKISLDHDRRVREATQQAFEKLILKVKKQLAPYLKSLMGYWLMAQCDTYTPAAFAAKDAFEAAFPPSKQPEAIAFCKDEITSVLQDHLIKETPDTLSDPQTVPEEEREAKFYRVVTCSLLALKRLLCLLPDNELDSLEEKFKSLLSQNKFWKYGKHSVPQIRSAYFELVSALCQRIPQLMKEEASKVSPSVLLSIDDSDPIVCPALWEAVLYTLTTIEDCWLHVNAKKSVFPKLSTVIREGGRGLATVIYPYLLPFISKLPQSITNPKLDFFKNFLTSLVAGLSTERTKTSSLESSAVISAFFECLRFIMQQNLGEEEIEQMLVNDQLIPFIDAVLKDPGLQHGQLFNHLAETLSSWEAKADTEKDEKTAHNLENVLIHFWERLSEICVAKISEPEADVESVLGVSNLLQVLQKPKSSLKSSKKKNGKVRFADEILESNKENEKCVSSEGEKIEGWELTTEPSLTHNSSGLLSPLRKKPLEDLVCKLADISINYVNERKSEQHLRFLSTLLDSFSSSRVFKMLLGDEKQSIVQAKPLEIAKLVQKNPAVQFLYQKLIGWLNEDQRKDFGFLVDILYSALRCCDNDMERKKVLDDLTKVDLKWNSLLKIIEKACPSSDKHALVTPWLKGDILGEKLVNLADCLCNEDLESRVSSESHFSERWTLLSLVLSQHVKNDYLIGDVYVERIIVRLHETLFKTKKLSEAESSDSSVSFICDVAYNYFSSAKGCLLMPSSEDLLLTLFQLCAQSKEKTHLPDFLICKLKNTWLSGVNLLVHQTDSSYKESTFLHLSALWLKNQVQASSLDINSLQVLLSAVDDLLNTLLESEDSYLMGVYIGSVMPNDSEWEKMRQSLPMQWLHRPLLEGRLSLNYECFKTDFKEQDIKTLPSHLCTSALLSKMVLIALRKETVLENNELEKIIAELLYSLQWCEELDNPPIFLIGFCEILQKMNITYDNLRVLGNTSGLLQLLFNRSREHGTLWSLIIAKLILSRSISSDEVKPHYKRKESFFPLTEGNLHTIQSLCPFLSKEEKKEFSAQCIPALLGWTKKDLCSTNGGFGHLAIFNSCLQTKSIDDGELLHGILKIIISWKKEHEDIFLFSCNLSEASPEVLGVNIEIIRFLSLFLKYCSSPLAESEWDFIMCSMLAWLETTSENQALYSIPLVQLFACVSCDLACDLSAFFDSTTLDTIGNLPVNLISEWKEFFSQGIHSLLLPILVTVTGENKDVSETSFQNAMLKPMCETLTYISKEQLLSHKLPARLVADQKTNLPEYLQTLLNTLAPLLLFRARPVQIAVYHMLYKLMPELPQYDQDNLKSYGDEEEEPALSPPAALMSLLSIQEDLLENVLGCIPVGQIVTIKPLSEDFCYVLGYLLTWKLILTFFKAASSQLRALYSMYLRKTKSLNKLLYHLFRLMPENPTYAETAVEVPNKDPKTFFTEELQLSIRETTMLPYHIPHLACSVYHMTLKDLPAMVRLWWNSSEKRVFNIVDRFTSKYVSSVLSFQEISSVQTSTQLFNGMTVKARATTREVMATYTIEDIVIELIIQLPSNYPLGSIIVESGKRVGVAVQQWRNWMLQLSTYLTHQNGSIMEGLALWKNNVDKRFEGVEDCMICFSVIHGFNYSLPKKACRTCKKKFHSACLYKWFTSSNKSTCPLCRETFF
UniProt Q9H9P8, sequence (Q9H9P8 whole entry, looked up): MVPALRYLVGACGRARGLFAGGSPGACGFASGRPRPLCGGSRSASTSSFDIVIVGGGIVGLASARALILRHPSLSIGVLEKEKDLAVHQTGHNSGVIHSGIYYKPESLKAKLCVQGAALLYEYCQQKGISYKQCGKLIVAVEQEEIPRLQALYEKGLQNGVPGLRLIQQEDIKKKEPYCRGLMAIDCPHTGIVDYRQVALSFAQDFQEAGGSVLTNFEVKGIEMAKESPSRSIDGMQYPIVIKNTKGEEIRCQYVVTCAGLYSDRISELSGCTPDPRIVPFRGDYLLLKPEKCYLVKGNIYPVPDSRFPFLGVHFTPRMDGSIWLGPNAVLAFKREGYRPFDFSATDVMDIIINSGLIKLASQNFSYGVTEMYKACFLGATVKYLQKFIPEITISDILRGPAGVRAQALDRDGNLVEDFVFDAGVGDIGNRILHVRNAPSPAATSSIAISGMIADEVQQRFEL
UniProt Q9NVH2, sequence (Q9NVH2 whole entry, looked up): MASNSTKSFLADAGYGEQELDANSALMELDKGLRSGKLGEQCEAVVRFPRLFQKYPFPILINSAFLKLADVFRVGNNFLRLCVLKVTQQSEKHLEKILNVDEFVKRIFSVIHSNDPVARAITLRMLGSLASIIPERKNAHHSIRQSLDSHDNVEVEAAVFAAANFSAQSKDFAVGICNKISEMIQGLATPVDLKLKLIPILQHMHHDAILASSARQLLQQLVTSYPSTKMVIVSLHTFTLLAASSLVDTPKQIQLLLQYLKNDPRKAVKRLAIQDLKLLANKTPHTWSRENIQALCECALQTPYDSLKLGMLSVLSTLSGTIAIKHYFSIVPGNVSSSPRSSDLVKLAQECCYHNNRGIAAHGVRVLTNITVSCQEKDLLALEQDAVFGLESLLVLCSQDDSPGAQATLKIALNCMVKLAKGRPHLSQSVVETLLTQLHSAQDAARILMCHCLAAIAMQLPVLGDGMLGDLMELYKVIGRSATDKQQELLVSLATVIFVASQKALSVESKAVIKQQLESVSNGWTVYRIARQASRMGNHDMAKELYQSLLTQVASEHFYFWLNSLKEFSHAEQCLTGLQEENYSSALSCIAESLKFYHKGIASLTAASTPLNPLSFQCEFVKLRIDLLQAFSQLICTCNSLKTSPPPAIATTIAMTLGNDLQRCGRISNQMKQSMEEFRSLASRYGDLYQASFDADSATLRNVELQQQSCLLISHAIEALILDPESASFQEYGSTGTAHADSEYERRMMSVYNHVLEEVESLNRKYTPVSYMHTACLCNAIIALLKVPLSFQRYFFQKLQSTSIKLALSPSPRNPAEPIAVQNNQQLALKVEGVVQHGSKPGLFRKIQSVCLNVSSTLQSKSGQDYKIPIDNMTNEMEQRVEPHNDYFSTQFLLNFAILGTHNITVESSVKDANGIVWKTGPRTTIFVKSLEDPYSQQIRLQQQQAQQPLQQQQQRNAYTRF
UniProt Q14974, sequence (Q14974 whole entry, looked up): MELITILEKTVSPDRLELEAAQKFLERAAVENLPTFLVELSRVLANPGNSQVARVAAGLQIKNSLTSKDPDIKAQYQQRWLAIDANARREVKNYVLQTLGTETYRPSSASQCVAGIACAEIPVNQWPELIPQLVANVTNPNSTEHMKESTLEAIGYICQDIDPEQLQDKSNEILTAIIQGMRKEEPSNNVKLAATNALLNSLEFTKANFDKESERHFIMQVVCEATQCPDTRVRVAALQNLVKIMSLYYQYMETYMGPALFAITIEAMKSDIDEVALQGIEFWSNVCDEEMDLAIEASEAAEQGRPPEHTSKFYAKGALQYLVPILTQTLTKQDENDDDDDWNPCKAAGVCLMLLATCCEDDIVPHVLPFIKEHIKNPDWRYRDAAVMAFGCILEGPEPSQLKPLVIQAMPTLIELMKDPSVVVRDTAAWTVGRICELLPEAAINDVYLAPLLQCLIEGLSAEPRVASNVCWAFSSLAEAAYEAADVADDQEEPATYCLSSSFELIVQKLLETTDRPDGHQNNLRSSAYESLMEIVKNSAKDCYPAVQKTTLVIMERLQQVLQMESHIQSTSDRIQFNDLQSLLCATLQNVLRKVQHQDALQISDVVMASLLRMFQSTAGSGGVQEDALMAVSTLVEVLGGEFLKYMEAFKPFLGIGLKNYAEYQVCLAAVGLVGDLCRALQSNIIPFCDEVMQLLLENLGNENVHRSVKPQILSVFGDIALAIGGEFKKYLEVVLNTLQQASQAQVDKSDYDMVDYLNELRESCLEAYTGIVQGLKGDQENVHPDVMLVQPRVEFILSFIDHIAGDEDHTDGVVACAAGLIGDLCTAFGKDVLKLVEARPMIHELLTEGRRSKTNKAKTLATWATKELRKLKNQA
UniProt Q6P9B9, sequence (Q6P9B9 whole entry, looked up): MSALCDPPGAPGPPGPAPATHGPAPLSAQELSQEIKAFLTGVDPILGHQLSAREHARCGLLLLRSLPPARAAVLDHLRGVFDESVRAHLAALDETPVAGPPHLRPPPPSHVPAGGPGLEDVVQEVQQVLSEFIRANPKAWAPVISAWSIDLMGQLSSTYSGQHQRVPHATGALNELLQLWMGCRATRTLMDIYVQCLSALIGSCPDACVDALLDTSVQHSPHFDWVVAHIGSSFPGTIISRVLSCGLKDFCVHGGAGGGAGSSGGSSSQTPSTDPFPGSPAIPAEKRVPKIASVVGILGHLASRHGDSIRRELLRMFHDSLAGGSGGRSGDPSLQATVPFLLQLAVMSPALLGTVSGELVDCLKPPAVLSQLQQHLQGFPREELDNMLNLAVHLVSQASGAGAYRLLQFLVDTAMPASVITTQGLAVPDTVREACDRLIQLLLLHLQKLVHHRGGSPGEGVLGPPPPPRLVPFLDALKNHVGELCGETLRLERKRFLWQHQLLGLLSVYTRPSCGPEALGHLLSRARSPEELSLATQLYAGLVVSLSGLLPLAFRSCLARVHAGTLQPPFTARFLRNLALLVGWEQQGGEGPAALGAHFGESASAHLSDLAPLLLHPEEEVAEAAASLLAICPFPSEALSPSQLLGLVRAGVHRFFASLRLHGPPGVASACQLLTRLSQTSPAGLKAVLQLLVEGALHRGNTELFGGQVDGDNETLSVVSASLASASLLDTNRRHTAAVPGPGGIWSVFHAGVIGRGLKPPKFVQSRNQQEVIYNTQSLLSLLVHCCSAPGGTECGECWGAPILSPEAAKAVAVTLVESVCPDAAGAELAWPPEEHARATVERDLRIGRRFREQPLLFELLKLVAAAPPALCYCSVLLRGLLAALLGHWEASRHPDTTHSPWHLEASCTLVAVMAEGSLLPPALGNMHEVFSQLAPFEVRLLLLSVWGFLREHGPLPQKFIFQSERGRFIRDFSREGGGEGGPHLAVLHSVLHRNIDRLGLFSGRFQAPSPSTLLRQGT

Target | log2 fold change [1] | log2 fold change [2] | log2 fold change [3] | log2 fold change [4] | log2 fold change [5] | log2 fold change [6] | log2 fold change [7] | log2 fold change [8] | log2 fold change [9] | log2 fold change [10] | log2 fold change [11] | log2 fold change [12] | log2 fold change [13] | log2 fold change [14] | log2 fold change [15] | log2 fold change [16] | log2 fold change [17] | log2 fold change [18] | log2 fold change [19] | log2 fold change [20]
LRPPRC (UniProt P42704) | 0.265 | 0.526 | 0.002 | -0.255 | 0.204 | -0.148 | 0.185 | -0.223 | -0.133 | -0.197 | -0.18 | -0.013 | -0.439 | -0.144 | -0.891 | -1.09 (active) | 0.059 | 0 | 0.062 | -0.252
LRBA (UniProt P50851) | 0.007 | 0.024 | 0.068 | 0.002 | 0.031 | 0.051 | 0.011 | -0.002 | 0.012 | 0.015 | 0.015 | -0.02 | -0.006 | -0.023 | -0.059 | -0.091 | 0.005 | 0.008 | -0.005 | -0.004
MAD2L1 (UniProt Q13257) | -0.01 | 0.056 | 0.029 | -0.052 | 0.033 | 0.056 | -0.009 | 0.007 | 0.01 | -0.032 | 0 | -0.095 | 0.008 | -0.004 | -0.057 | -0.112 | -0.018 | 0.031 | -0.004 | -0.033
MDC1 (UniProt Q14676) | 0.056 | -0.284 | -0.184 | 0.025 | 0 | 0.057 | 0.177 | -0.094 | -0.139 | 0.072 | -0.012 | -0.013 | -0.013 | 0.062 | 0.122 | -0.321 | 0.176 | 0.133 | 0.001 | 0.11
MAP3K4 isoform 2 (UniProt Q9Y6R4) | -0.027 | 0.019 | 0.036 | -0.023 | 0.039 | -0.017 | -0.023 | -0.031 | 0.034 | 0.07 | 0.049 | 0 | 0.198 | 0.007 | -0.014 | -0.027 | -0.023 | 0.014 | -0.033 | 0.002
MAPK14 isoform 2 (UniProt Q16539) | 0.313 | -0.051 | 0.936 (active) | -0.136 | 0.01 | -0.013 | 1 (active) | 0.207 | 0.021 | -0.102 | -0.011 | 0.001 | 1.01 (active) | 1.48 (active) | -0.096 | -0.218 | -0.089 | -0.141 | -0.152 | -0.013
L2HGDH (UniProt Q9H9P8) | 0.027 | 0.169 | 0.009 | 0.043 | 0.07 | 0.01 | 0.05 | 0.093 | -0.005 | -0.007 | 0.095 | 0.028 | -0.065 | 0.003 | -0.092 | -0.069 | -0.026 | 0 | -0.018 | 0.029
KPNB1 (UniProt Q14974) | -0.001 | 0.075 | -0.03 | -0.036 | -0.028 | 0.029 | -0.049 | -0.016 | -0.034 | -0.136 | -0.079 | -0.041 | 0.033 | 0.042 | -0.036 | -0.355 (active) | 0.035 | 0.113 | 0.012 | -0.038
MAP4K4 isoform 3 (UniProt O95819) | -0.057 | 0.058 | -0.047 | 0.021 | 0 | 0.034 | -0.069 | -0.316 (active) | -0.031 | -0.012 | 0 | 0.043 | -1.13 (active) | -0.039 | -0.023 | -0.027 | 0.024 | 0.046 | 0.107 | 0.073
LTN1 isoform 3 (UniProt O94822) | 0.026 | 0.114 | -0.021 | -0.02 | 0.032 | -0.021 | -0.027 | -0.056 | -0.027 | -0.031 | -0.05 | -0.015 | -0.02 | 0.007 | -0.136 | -0.305 (active) | 0.055 | 0.098 | -0.007 | 0.093
KCTD2 (UniProt Q14681) | 0.177 | -0.154 | -0.125 | -0.126 | 0.158 | -0.062 | 0.055 | -0.106 | 0.26 | -0.005 | -0.03 | 0.058 | -0.054 | 0 | -0.015 | 0.016 | 0.171 | 0.052 | -0.049 | -0.028
LEMD3 (UniProt Q9Y2U8) | 0.102 | 0.091 | 0.109 | -0.007 | 0.003 | -0.05 | -0.01 | 0.169 | -0.063 | -0.029 | 0.04 | 0.03 | -0.173 | -0.082 | -0.09 | -0.056 | 0.039 | -0.026 | 0.068 | 0.101
MCL1 (UniProt Q07820) | -0.225 | 0 | -0.037 | -0.01 | -0.057 | 0.027 | -0.121 | -0.161 | -0.039 | 0 | 0.052 | 0.095 | -0.036 | 0.175 | -0.054 | -0.234 | 0.295 | -0.186 | 0.091 | -0.117
INTS7 (UniProt Q9NVH2) | 0.39 | 0.067 | -0.016 | 0.046 | -0.175 | 0.036 | -0.081 | 0.022 | -0.091 | -0.009 | 0.021 | -0.104 | 0.029 | 0.028 | -0.085 | -0.146 | 0.077 | -0.136 | -0.07 | 0.048
INTS5 (UniProt Q6P9B9) | -0.027 | 0.025 | -0.403 (active) | -0.086 | -0.023 | 0.097 | -0.138 | -0.18 | -0.126 | -0.033 | 0.076 | -0.039 | 0.529 | 0.019 | -0.232 | 0.052 | -0.064 | 0.033 | -0.102 | 0.073

From the supplement of paper PMC10849652
